Data reported in PubChem BioAssay AID651730 (NMMLSC, 2012).
Activity calls are given as the source filed them. No rule for the calls is given here.

experiment: V-ATPase regulators in yeast, S. cerevisiae, pHLuorin, powder sets 2-3, dose response (AID 651730); details: S. cerevisiae vacuolar pH, pHluorin fluorescence; series mostly up to 100 µM

outcome, inactive:
Cc1cncc(C(=O)Nc2ccccc2N2CCOCC2)n1, Nc1cncc(C(=O)Nc2ccccc2N2CCOCC2)n1, O=C(c1ccc(Br)o1)N1CCN(c2nc3ccc(F)cc3s2)CC1, COCc1cccc(C(=O)Nc2ccccc2N2CCOCC2)c1, CS(=O)(=O)c1ccc(C(=O)Nc2ccccc2N2CCOCC2)o1, COCc1ccc(C(=O)N2CCN(c3nc4ccc(F)cc4s3)CC2)o1, Cc1ccnc(C(=O)N2CCN(c3nc4ccc(F)cc4s3)CC2)c1, CN(C)C(=O)c1cccc(C(=O)N2CCN(c3nc4ccc(F)cc4s3)CC2)c1, O=C(c1cncc(Cl)n1)N1CCN(c2nc3ccc(F)cc3s2)CC1, Cc1cncc(C(=O)N2CCN(c3nc4ccc(F)cc4s3)CC2)n1, O=C(Nc1ccccc1N1CCOCC1)c1cccc(Cl)n1, COCc1ccc(C(=O)Nc2ccccc2N2CCOCC2)o1, Cc1cccc(C(=O)N2CCN(c3nc4ccc(F)cc4s3)CC2)n1, O=C(Nc1ccccc1N1CCOCC1)c1cncc(Cl)n1, CS(=O)(=O)Cc1cccc(C(=O)N2CCN(c3nc4ccc(F)cc4s3)CC2)c1, O=C(c1cccc(C(F)(F)F)c1)N1CCN(c2nc3ccc(F)cc3s2)CC1, O=C(Nc1ccccc1N1CCOCC1)c1ccc(Br)o1, N#Cc1cccc(C(=O)Nc2ccccc2N2CCOCC2)c1, NS(=O)(=O)c1cccc(C(=O)Nc2ccccc2N2CCOCC2)c1, O=C(c1cccc(C(F)(F)F)n1)N1CCN(c2nc3ccc(F)cc3s2)CC1, O=C(c1cccc(Cl)n1)N1CCN(c2nc3ccc(F)cc3s2)CC1, Cc1cccc(C(=O)Nc2ccccc2N2CCOCC2)n1, O=C(c1cccc(Br)n1)N1CCN(c2nc3ccc(F)cc3s2)CC1, NC(=O)c1cccc(C(=O)N2CCN(c3nc4ccc(F)cc4s3)CC2)c1, O=C(Nc1ccccc1N1CCOCC1)c1cc(Cl)ccn1, Nc1ncc(C(=O)N2CCN(c3nc4ccc(F)cc4s3)CC2)o1, Cc1ccc(C(=O)N2CCN(c3nc4ccc(F)cc4s3)CC2)o1, NS(=O)(=O)c1cccc(C(=O)N2CCN(c3nc4ccc(F)cc4s3)CC2)c1, N#Cc1ccnc(C(=O)Nc2ccccc2N2CCOCC2)c1, N#Cc1ccnc(C(=O)N2CCN(c3nc4ccc(F)cc4s3)CC2)c1
